Results: PubChem BioAssay AID977606 (Broad Institute, 2014)
In all, about 1,500 compounds went through this assay and about 430 (29%) were called active. Only a sample is shown. Potency and affinity values are given separately. Values without a mark were called inactive. How the calls were made is not given here.

Assay: insulin secretion activators without glucose, dose response, counter-screen for glucose-dependent insulin secretion activators, cell-based, INS-1E, Gaussia luciferase, luminescence, cherry-pick (AID 977606);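 further: 0% = median of neutral control wells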
Conditions: INS-1E Gaussia luciferase insulin secretion, no glucose, 100% = twice neutral-control luminescence; series mostly up to 35 µM; activation: at the top concentration
For Nc1nc(SCc2nc3scc(-c4ccccc4)c3c(=O)[nH]2)n[nH]1, the “activation” value was -17.5%. For CCCC(=O)Nc1ccc(N2CCN(S(C)(=O)=O)CC2)cc1, the “activation” value was 14.1%. In the case of O=C(O)CCCNC(=O)c1nn(Cc2ccccc2)c(=O)c2ccccc12, the “activation” value is reported as 1.47%. For C/C=C/c1ccc(OCCN2C(=O)NC(C)(C)C2=O)c(OC)c1, the “activation” value was -4.08%. With COc1ccc(C2=Nn3c(nnc3-c3ccccc3F)SC2)cc1OCC1CC1 the “activation” value was -24.7%. In the case of O=C(Nc1cccnc1Cl)C1=NN(c2ccccc2)C(=O)CC1, the “activation” value is reported as -2.54%. With O=C(Nc1nccs1)c1cc(N2CCOCC2)nc2ccccc12 the “activation” value was -9.4%. In the case of CCc1onc(C)c1C(=O)Nc1ccc(N2CCOCC2)cc1, the “activation” value is reported as 21.2%. For CS(=O)(=O)N1CCN(c2ccccc2NC(=O)c2ccco2)CC1, the “activation” value was 21.4%. With C[C@@H]1CN([C@H](C)CO)C(=O)c2cc(C3=CCCCC3)cnc2O[C@H]1CN(C)C(=O)CN1CCOCC1 the “activation” value was 33.7%. For CCNc1nc(NCC)nc(N(C)/N=C/c2ccco2)n1, the “activation” value was 7.09%. In the case of COc1cc(NC(=O)c2c(-c3ccccc3Cl)noc2C)c2ncccc2c1, the “activation” value is reported as -11.6%. In the case of CCc1ccc(N(C2C=CS(=O)(=O)C2)S(=O)(=O)c2ccccc2)cc1 (configuration not stated), the “activation” value is reported as 7.78%. For COc1ccc(CCNC(=O)Cc2ccc3c(c2)OCO3)cc1OC, the “activation” value was -14.8%. In the case of COc1ccc(CC(=O)c2ccc(OC)c(OC)c2)cc1, the “activation” value is reported as -6.86%. In the case of COc1ccc(C(=O)NCC(=O)OCC(=O)NC2CCCCCC2)cc1OC, the “activation” value is reported as -8.94%. For COC(=O)C1C(=O)NC(SC)=C(C#N)C1c1ccccc1 (configuration not stated), the “activation” value was -94.9%. With COc1cccc(CNC(=O)N[C@@H](CC(C)C)C(=O)O)c1 the “activation” value was 4.45%. With COc1ccc(C2N(c3ccccc3)C(=O)C2(F)F)cc1OC (configuration not stated) the “activation” value was 1.38%. In the case of COC(=O)C1=C(C)NC(=S)NC1c1cccc(OC)c1 (configuration not stated), the “activation” value is reported as 4.93%. In the case of Cc1cccc(C2N=C(N)Nc3nc4ccccc4n32)c1 (configuration not stated), the “activation” value is reported as 16.5%. For CCOc1ccc(C(=O)NCC(=O)Nc2cc(C)ccn2)cc1OCC, the “activation” value was -0.143%. In the case of CCCN(Cc1nnc(-c2ccccc2Cl)o1)C(=O)c1cc2ccccc2o1, the “activation” value is reported as -3.92%. In the case of c1ccc2nc3c(nc2c1)c1ccccc1n3CCN1CCOCC1, the “activation” value is reported as 5.65%. For COc1ccc(CCN(C)C(=O)C(CCSC)NC(=O)c2ccco2)cc1OC (configuration not stated), the “activation” value was 2.04%. In the case of CC(=O)Nc1ccc(S(=O)(=O)Nc2ccc3c(c2)n(C)c(=O)n3C)c(C)c1, the “activation” value is reported as 3.77%. For COc1nc(N2CCOCC2)nc(-n2cccc2)n1, the “activation” value was -0.551%. In the case of COc1ccc(S(=O)(=O)N(C)c2ccc(C(=O)NCC3CCCO3)cc2)cc1OC (configuration not stated), the “activation” value is reported as 6.43%. For Cc1ccc(C2(C)NC(=O)N(CC(=O)Nc3ccc(-c4nc5ccc(C)cc5s4)cc3)C2=O)cc1 (configuration not stated), the “activation” value was -15.2%. With Cc1ccnc(NC(=O)CNC(=O)c2ccco2)c1 the “activation” value was -10.1%. For COc1ccc(-c2c(NC(=O)c3ccco3)oc3ccc(Cl)cc3c2=O)cc1, the “activation” value was -3.48%. With CCC(=O)Nc1cc2nn(-c3ccc(OC)cc3)nc2cc1C the “activation” value was -3.71%. For CCOc1cc(NC(=O)c2ccco2)c(OCC)cc1NC(=O)c1cc(OC)c(OC)c(OC)c1, the “activation” value was -13.1%. In the case of COc1ccc(-c2nc(CCNC(=O)c3ccco3)cs2)cc1OC, the “activation” value is reported as -0.006%. For COc1ccc(S(=O)(=O)N2CCCCC2)cc1NC(=O)C1CC1C (configuration not stated), the “activation” value was 26.7%. With CC(Oc1ccc2c3c(c(=O)oc2c1)CCCC3)C(=O)NCc1cccnc1 (configuration not stated) the “activation” value was -13%. In the case of Cc1ccc(Nc2ncnc3sccc23)c(C)c1, the “activation” value is reported as -5.06%. In the case of O=C(CN1C(=O)NC(Cc2c[nH]c3ccccc23)C1=O)NCCc1ccccc1 (configuration not stated), the “activation” value is reported as 0.275%. With O=C(Nc1nnc(CCS(=O)(=O)c2ccc3ccccc3c2)s1)c1cccs1 the “activation” value was 1.61%. In the case of O=C(Nc1ccc(NC(=O)c2cccs2)cc1)c1ccc(Br)o1, the “activation” value is reported as -6.3%. In the case of CS(=O)(=O)N1CCCCC1c1cc(C(=O)Nc2cccc(C#N)c2)no1 (configuration not stated), the “activation” value is reported as 3.77%. For CN(c1ccc(F)cc1)S(=O)(=O)c1ccc(Cl)c(C(=O)NCC2CCCO2)c1 (configuration not stated), the “activation” value was -1.9%. In the case of Cc1cc(C)nc(NC(=O)c2ccc(Cl)cc2Cl)n1, the “activation” value is reported as -13.6%. For COc1cc(Cl)c(C)cc1NC(=O)c1ccccc1NC(=O)CN1CCN(C(C)=O)CC1, the “activation” value was -5.13%. With O=C(CNC(=O)c1ccco1)N/N=C/c1ccc(C(=O)O)cc1 the “activation” value was 13.5%. With COCCN(CCOC)Cc1cc(=O)oc2cc(C)c(C)cc12 the “activation” value was 19.4%. In the case of COc1cccc2cc(-c3cc(=O)oc4cc(C)c(O)cc34)oc12, the “activation” value is reported as -14.2%. In the case of Cc1sc2ncn(CC(=O)NCc3ccccc3)c(=O)c2c1C, the “activation” value is reported as 3.79%. With Cc1c(OCC(=O)NCc2ccccn2)ccc2c3c(c(=O)oc12)CCCC3 the “activation” value was -14.3% [at 11 µM]. With O=C1NC(=O)C2(CCCCC2C2CCCCC2)N1 (configuration not stated) the “activation” value was -0.57%. In the case of COc1ccccc1CNC(=O)CCS(=O)(=O)Cc1ccc(C)cc1, the “activation” value is reported as 7.48%. With Cc1cc(C)c(CSc2nnnn2-c2ccc(C(=O)O)cc2)c(C)c1 the “activation” value was -5.78%. In the case of CC(C)c1cc(C(C)C)n2nc(N)nc2n1, the “activation” value is reported as -3.96%. In the case of CN1CCSc2ccc(C(=O)Nc3cccc(F)c3)cc21, the “activation” value is reported as -8.84%. For CC(=O)c1ccc(OCC(=O)N(C2CCCCC2)C2CCS(=O)(=O)C2)cc1 (configuration not stated), the “activation” value was 4.75%. With Cc1ccc(C(=O)N2CCN3C(=O)c4ccccc4C23c2ccccc2)cc1 (configuration not stated) the “activation” value was 1.92%. With COc1cc2cnc(-c3cccnc3)cc2cc1OC the “activation” value was -6.43%. In the case of Cc1ccc(S(=O)(=O)NCc2csc(-c3cccs3)n2)cc1, the “activation” value is reported as 13.5%. For COc1cc2[nH]c(-c3ccc(C)cc3)cc(=O)c2cc1OC, the “activation” value was -15.4%. For O=C(Cn1[nH]c(=O)c2ccccc2c1=O)OCC(=O)c1ccc(F)cc1, the “activation” value was -5.33%. For C=CCN(CC=C)S(=O)(=O)c1ccc(C(=O)Nc2sc3c(c2C(N)=O)CCCCC3)cc1, the “activation” value was 23.2%. With CCN(Cc1ccccc1)S(=O)(=O)c1ccccc1Br the “activation” value was -6.72%. For CCOCCCNC(=O)c1oc2ccc3c(c2c1C)C(O)CC(C)(C)O3 (configuration not stated), the “activation” value was 0.062%. For NC(=O)c1ncn([C@@H]2O[C@H](C(=O)N[C@H](Cc3ccccc3)C(=O)O)[C@@H](O)[C@H]2O)n1, the “activation” value was -1.16%. With CCc1nc2c(OCc3ccccc3C(=O)OC)cccn2c1N(C)C(=O)c1ccncc1 the “activation” value was -2.47%. For Cc1cccc(C)c1NC(=O)C1c2ccccc2Oc2ccccc21, the “activation” value was 26.8%. With O=c1[nH]c2cc(Cl)ccc2n(CCNc2ncc(C(F)(F)F)cc2Cl)c1=O the “activation” value was 7.49%. For O=C(c1cc(-c2ccccc2)nc2ccccc12)N1CCCC1, the “activation” value was -4.1%. With Nn1c(C2CCCCC2)nc2ccccc2c1=O the “activation” value was -1.68%. For CNC(=O)c1cc(C(=O)c2ccccc2Br)c[nH]1, the “activation” value was -15.6%. With CSc1ccc(C(=O)C2CCCN(C(=O)c3ccc4c(c3)no[n+]4[O-])C2)cc1 (configuration not stated) the “activation” value was -3.61%. With CN(C(=O)[C@H]1O[C@@H](n2cnc(C(N)=O)n2)[C@H](O)[C@@H]1O)c1ccccc1 the “activation” value was 6.71%. In the case of CC(=O)Nc1c(C(=O)C2CC2)oc2ccccc12, the “activation” value is reported as -4.6%. In the case of Cc1ccc(-c2cnc3cccnn23)cc1F, the “activation” value is reported as 20%. For CCN(c1ccccc1)S(=O)(=O)c1ccc(OC)c(OC)c1, the “activation” value was -4.43%. For O=S(=O)(c1ccc(=S)[nH]c1)N1CCCCCC1, the “activation” value was -9.77%. With CCC(=O)Nc1cc(C(C)(C)C)ccc1C(C)=O the “activation” value was 2.29%. In the case of Cc1ccccc1C(=O)NC1CCSC1=O (configuration not stated), the “activation” value is reported as 17.9%. In the case of COc1ccc(C(=O)Nc2nnc(-c3cccs3)s2)cc1, the “activation” value is reported as -8.39%. For Cc1cc2nc(-c3ccccc3O)[nH]c2cc1C, the “activation” value was 3.89%. With c1csc(CNc2nc(Oc3ccncc3)c3sccc3n2)c1 the “activation” value was -11%. With O=C(Cn1cc(C(F)(F)F)ccc1=O)NCC1CCCO1 (configuration not stated) the “activation” value was 14.9%. For Cc1ccccc1Nc1c(-c2ccncc2)nc2ccc(Cl)cn12, the “activation” value was -2.55%. With O=C(O)c1c(NC(=O)N2CCOCC2)sc2c1CCCC2 the “activation” value was -6.11%. For O=c1c(C(c2ccccc2)c2c(O)sc3ccccc3c2=O)c(O)sc2ccccc12, the “activation” value was -2.79%. For Cn1c(=O)c2c(nc3n2CCCN3CCc2ccccc2)n(C)c1=O, the “activation” value was 18.9%. With COc1ccc(N2CC(C(=O)N3CCc4ccccc43)CC2=O)cc1 (configuration not stated) the “activation” value was -13.9%. In the case of COc1ccc(-c2[nH]c3ccccc3c2SCCN)cc1, the “activation” value is reported as 1.51%. With O=C1CSC(c2ccccc2)N1c1ccc(F)cc1F (configuration not stated) the “activation” value was -1.91%. For CCc1nc2c(OCCC3CCCCC3)cccn2c1N(C)C(=O)c1ccco1, the “activation” value was 0.816%. For O=C(O)CC(CC(=O)Nc1ccc(C(=O)O)cc1)c1ccccc1 (configuration not stated), the “activation” value was -19.9%. For O=C(COC(=O)c1cccnc1Cl)Nc1cc(S(=O)(=O)N2CCCCCC2)ccc1Cl, the “activation” value was -11.2%. With CC1CCN(C(=O)c2cccc(S(=O)(=O)N3CCN(c4ccccc4)CC3)c2)CC1 the “activation” value was 5.82%. With CC(=O)NN1C(=O)c2ccccc2NC1c1ccccc1O (configuration not stated) the “activation” value was 0.677%. For CN1CCN(c2ccc(CNC(=O)C3(C)Cc4c(-c5ccccc5)ccnc4O3)cc2)CC1 (configuration not stated), the “activation” value was -11.3%. In the case of O=C(NC1CCCCC1)c1cccnc1Sc1ccccc1, the “activation” value is reported as -16%. In the case of COc1ccc(-c2nc(-c3cccnc3)no2)cc1OC, the “activation” value is reported as 4.11%. For COc1ccc(C(=O)Nc2nnc(-c3ccco3)s2)cc1, the “activation” value was -4.87%. For CCn1nc(C)c(NC(=O)c2cnn3c(C(F)F)cc(-c4ccccc4)nc23)c1C, the “activation” value was -12.6%. With CCCc1cc(NCC2CCCO2)n2c(nc3ccccc32)c1C#N (configuration not stated) the “activation” value was 15.6%. With COc1ccc(CCN(C)C(=O)Cn2c(=O)oc3ccccc32)cc1OC the “activation” value was -4.62%. With CCc1nnc(NC(=O)C(c2ccccc2)c2ccccc2)s1 the “activation” value was -6.83%. For CCc1nc2c(OCc3ccccc3C)cccn2c1N(C)C(=O)c1ccco1, the “activation” value was 0.871%. In the case of O=S(=O)(Nc1ncnc2sc3c(c12)CCC3)c1cc(F)ccc1F, the “activation” value is reported as 7.27%. For CCN(CC)C(=O)n1c(Cc2ccccc2)nc2ccccc21, the “activation” value was 12.5%. With Cc1ccc(S(=O)(=O)/N=C(/Nc2cccc(O)c2)c2ccccc2)cc1 the “activation” value was 1.93%. For COc1cccc(CNC(=O)c2cccnc2Sc2ccccc2)c1, the “activation” value was -13.5%. In the case of CCOc1ncccc1C(=O)NCc1cccc(OC)c1, the “activation” value is reported as -7.01%. With Cc1c(-c2cccc(Cl)c2)nc2ccccc2c1C(=O)NC1CC1 the “activation” value was -6.74%. With COc1ccc(CN(C)C(=O)Cn2cc(C)c(=O)[nH]c2=O)cc1OC the “activation” value was 15%. For CC(=O)Nc1cc(-c2ccc(N3CCN(C)CC3)cc2)cn2c(-c3cccc(C(=O)N(C)C)c3)cnc12, the “activation” value was 22.4%. In the case of COc1ccc(-c2cc(NC=O)c3ncc(-c4ccc(OC)c(OC)c4)n3c2)cc1, the “activation” value is reported as -18.9%.
